What was measured:
Assay in all cases: log2 ratio of Biotin-Ahx-Ub-VS probe labelling (fragment/DMSO); higher = less target engagement (more negative = stronger competition), active = hit call of the paper (q ≤ 0.05, log2 ratio ≤ -1)
Settings in all cases: compound concentration: 200 uM; treatment time: 3 h
[1] = target: USP34 (UniProt Q70CQ2)
Procedure, shortened: (§1)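 HEK293T lysate (495 µg per sample, in Tris/CHAPS/IGEPAL buffer with protease inhibitors) was treated in triplicate with fragment at 200 µM or with DMSO for 3 h. It was then treated with Biotin-Ahx-Ub-VS (0.5 µM final) for 1 h. Labelled DUBs were NeutrAvidin-enriched, digested with LysC and trypsin, and run by diaPASEF LC-MS/MS. Spectronaut label-free quantities were global-median-normalised. Values are average log2 ratios fragment/DMSO by unpaired t-test, using proteins with ≥2 unique peptides.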

[2] = target: T1, USP36 (UniProt Q9P275)
T1 sequence (whole entry): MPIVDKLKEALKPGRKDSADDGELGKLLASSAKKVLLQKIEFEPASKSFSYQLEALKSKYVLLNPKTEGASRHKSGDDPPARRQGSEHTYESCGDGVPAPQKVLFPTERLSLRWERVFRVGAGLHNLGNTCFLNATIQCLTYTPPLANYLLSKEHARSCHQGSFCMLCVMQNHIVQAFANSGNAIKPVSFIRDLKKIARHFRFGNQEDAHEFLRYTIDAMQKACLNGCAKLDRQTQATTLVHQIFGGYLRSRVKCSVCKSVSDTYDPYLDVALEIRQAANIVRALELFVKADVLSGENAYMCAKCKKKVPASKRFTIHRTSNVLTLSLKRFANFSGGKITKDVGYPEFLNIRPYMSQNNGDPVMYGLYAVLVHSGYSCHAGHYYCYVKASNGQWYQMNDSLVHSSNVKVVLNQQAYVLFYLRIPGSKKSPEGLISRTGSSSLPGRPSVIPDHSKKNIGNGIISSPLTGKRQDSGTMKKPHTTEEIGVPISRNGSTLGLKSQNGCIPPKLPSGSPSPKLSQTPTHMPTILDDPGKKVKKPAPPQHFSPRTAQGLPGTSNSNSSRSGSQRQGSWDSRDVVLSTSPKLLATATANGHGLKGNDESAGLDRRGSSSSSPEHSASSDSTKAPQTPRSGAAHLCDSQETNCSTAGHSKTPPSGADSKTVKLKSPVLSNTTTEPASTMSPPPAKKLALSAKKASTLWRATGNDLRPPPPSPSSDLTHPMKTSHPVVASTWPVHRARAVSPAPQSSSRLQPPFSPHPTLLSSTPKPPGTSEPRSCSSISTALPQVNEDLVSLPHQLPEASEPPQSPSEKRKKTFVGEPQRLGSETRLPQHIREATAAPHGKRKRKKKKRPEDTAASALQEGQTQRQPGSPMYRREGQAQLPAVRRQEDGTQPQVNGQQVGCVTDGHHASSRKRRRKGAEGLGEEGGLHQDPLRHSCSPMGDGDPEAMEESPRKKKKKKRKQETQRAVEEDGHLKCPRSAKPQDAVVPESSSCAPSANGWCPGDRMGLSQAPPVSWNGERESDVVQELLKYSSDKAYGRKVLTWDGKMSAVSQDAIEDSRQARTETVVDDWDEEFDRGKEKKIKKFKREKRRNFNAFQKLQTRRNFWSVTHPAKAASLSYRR
Procedure, shortened: as §1

[3] = target: T2, USP38 (UniProt Q8NB14)
T2 sequence (whole entry): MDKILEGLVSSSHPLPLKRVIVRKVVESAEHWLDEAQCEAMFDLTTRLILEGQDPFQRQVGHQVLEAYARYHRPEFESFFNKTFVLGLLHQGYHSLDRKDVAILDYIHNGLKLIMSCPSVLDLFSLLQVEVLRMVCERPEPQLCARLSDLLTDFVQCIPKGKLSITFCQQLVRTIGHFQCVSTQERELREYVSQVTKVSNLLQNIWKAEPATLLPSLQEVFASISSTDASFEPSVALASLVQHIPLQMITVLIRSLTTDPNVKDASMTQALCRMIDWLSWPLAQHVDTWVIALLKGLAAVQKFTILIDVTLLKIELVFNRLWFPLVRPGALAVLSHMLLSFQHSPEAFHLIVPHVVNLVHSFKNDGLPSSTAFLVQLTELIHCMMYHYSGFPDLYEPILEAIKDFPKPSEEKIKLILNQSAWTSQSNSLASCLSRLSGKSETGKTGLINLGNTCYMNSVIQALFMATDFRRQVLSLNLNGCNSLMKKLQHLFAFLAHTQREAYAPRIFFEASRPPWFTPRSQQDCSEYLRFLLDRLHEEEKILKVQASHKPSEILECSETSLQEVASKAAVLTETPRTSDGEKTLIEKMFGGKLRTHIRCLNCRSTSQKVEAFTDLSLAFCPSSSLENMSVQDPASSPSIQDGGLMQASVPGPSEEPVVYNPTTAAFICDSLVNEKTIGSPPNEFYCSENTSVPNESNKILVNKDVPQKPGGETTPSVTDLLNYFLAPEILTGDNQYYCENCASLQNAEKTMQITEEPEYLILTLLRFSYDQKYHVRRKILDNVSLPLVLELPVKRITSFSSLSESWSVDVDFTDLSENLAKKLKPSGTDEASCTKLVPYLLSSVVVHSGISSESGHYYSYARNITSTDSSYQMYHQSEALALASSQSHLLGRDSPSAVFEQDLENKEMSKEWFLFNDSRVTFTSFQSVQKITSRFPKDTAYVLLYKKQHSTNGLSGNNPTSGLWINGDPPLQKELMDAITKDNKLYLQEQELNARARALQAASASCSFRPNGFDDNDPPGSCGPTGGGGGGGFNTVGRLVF
Procedure, shortened: as §1

[4] = target: T3, USP39 (UniProt Q53GS9)
T3 sequence (whole entry): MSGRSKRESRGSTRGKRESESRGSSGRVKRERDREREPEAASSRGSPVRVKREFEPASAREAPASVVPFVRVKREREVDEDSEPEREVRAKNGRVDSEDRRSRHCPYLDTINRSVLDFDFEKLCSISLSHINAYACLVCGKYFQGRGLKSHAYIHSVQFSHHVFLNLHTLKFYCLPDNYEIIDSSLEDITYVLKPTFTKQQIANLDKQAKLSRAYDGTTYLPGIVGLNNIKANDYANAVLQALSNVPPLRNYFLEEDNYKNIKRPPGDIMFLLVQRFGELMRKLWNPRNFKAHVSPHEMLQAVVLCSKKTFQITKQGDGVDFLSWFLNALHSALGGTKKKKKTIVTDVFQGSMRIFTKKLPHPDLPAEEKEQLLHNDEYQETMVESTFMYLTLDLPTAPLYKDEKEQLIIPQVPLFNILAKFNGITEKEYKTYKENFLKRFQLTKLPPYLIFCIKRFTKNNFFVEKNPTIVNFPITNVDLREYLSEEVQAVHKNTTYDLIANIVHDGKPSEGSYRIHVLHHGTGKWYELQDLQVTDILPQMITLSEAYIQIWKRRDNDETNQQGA
Procedure, shortened: as §1

[5] = target: T4, USP4 (UniProt Q13107)
T4 sequence (whole entry): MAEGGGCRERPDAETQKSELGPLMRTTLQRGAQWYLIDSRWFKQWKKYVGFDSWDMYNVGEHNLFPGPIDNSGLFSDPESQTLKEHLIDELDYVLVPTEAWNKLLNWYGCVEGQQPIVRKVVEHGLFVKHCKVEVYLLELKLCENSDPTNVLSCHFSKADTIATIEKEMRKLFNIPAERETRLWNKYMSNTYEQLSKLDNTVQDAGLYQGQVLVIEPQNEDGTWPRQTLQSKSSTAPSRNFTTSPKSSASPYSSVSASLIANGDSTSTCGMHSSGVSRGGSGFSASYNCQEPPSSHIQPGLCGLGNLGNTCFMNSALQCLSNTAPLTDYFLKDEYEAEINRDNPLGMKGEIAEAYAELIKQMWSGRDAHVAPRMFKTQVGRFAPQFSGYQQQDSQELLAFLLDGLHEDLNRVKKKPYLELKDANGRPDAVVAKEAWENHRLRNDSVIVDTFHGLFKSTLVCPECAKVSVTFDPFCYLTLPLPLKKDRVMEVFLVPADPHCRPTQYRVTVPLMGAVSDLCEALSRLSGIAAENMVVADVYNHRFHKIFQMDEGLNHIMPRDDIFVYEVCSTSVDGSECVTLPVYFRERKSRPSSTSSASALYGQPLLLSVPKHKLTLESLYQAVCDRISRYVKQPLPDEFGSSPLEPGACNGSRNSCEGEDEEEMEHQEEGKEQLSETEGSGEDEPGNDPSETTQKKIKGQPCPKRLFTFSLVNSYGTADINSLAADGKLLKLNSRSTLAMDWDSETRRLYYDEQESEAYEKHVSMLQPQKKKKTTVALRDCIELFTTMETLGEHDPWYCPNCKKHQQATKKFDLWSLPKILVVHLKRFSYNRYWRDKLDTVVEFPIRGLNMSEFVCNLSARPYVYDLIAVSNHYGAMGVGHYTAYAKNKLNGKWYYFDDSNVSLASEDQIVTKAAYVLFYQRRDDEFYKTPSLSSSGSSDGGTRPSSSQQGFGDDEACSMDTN
Procedure, shortened: as §1

Measured: log2 ratio of Biotin-Ahx-Ub-VS probe labelling

Chain of USP34 (Q70CQ2 whole entry, the tested form may be a part): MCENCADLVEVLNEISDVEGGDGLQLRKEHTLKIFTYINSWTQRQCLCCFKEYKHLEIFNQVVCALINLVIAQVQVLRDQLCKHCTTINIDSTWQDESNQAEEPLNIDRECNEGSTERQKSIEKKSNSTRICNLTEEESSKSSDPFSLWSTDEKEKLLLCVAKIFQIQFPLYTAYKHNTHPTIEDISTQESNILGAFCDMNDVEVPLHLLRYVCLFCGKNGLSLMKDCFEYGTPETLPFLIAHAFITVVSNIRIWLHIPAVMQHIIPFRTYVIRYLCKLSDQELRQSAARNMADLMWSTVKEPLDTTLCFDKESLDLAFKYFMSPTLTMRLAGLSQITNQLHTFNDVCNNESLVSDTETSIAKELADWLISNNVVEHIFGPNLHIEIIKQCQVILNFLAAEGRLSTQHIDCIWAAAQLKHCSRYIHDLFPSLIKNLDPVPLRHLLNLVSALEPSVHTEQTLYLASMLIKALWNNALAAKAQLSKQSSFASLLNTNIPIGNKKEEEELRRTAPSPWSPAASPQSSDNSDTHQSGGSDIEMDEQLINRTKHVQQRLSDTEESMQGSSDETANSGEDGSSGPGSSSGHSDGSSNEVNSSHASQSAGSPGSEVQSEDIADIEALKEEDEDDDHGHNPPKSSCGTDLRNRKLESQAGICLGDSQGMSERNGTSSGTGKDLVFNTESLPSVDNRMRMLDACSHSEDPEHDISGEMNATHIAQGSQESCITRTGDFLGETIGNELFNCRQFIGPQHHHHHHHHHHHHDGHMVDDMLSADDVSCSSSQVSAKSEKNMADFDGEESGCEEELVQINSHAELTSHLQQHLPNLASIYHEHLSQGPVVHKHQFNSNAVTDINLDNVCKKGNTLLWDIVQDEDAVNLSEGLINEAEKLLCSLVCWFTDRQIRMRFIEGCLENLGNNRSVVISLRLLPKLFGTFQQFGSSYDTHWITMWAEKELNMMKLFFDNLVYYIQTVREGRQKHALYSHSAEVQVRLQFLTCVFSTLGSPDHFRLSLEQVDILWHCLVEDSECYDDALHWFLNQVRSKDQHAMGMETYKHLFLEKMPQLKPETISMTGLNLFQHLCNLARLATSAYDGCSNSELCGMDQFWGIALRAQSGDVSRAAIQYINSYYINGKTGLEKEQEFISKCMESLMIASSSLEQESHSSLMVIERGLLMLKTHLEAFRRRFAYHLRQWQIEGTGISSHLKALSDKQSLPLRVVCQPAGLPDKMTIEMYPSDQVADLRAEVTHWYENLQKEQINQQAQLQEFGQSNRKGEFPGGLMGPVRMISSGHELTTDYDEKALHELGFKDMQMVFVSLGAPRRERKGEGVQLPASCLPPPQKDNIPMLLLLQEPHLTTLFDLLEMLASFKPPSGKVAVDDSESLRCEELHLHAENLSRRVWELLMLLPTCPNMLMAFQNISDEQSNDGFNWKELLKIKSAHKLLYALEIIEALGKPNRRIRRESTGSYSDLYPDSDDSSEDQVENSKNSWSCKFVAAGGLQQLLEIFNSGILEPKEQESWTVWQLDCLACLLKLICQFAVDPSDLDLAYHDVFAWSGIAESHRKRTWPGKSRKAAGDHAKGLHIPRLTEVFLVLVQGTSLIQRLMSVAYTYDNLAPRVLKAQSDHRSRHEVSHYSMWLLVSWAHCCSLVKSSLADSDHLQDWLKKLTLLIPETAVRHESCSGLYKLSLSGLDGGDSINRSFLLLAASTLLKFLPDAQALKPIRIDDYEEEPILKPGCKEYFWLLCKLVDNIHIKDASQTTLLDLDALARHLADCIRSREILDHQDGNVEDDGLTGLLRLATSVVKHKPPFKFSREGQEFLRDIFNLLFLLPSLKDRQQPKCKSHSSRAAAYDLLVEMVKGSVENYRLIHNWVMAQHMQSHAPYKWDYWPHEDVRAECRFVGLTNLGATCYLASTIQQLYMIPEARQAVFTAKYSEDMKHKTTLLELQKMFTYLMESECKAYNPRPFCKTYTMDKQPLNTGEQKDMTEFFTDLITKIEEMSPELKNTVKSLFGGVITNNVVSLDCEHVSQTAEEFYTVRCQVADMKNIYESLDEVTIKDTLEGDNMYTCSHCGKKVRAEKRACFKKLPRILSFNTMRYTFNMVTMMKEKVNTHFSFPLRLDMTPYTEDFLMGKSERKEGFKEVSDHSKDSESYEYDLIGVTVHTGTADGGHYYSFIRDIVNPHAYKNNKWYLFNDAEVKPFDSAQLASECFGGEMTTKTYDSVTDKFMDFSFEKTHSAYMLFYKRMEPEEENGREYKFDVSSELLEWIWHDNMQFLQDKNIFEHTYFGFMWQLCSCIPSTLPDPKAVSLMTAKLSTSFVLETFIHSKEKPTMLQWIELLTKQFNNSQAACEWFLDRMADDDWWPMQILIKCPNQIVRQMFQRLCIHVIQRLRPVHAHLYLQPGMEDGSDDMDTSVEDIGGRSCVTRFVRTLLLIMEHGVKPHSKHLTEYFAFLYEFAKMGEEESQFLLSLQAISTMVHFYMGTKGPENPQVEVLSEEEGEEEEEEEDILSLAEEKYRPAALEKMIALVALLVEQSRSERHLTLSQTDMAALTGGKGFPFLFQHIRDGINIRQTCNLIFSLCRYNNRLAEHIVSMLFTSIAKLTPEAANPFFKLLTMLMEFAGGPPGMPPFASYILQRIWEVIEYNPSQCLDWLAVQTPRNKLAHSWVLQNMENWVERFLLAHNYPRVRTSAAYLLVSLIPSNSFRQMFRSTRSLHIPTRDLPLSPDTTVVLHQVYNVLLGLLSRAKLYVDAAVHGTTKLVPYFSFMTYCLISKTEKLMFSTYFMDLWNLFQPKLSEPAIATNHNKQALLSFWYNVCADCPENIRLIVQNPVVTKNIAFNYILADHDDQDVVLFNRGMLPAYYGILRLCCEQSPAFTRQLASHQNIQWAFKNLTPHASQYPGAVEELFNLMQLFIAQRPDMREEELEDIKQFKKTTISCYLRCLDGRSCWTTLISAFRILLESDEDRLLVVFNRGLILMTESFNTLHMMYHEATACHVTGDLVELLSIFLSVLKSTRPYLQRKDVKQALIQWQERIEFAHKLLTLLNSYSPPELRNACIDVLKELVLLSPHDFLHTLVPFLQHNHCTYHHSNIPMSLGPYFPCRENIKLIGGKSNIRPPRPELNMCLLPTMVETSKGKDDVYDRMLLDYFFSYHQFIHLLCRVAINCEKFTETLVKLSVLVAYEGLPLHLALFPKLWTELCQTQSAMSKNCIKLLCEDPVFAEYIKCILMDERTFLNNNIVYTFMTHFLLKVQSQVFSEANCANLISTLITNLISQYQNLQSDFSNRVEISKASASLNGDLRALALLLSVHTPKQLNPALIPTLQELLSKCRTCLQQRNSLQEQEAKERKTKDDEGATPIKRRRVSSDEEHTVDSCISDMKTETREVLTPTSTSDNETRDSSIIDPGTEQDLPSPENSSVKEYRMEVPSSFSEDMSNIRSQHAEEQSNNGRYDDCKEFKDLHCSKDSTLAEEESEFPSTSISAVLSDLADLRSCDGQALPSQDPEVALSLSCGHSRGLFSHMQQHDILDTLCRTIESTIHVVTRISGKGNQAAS

O=C(CCl)N1CCN(C(=O)Nc2ccccc2)CC1
inactive: [1] -0.102 | [2] -0.282 | [3] 0.184 | [4] -0.0496 | [5] 0.0949
